From PubChem BioAssay AID1159580 (chemical genetic matrix, 2015)
Hit rate of the full screen: of about 5,500 compounds, about 2,000 (36%) were called active. Not shown: some 18% with an inconclusive outcome. Rule as the data show it: active = normalized growth mostly below about 0.91 (no sharp cut-off); inconclusive = no clear call, values can overlap the other calls; inactive = mostly above about 0.92. Some of the results follow.

Experiment: chemical genetic growth profiling, strain panel (AID 1159580);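 also: tested at 20 µM; growth read once vehicle control cultures reached saturation at 30 °C; 1 = growth at the plate median or of vehicle wells; lower values mean less growth of the strain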
Settings: growth OD

Measured: normalized growth

COc1ccc2c(=O)cc(-c3ccccc3OC)oc2c1
active: S. cerevisiae deletion strains, locus YAL013W, strain DEP1, hits give low values 0.743 | S. cerevisiae deletion strains, locus YBR021W, strain FUR4, hits give low values 0.797 | S. cerevisiae deletion strains, locus YDL192W, strain arf1, hits give low values 0.763 | S. cerevisiae deletion strains, locus YDR101C, strain arx1, hits give low values 0.883 | S. cerevisiae deletion strains, locus YDR318W, strain mcm21, hits give low values 0.866 | S. cerevisiae deletion strains, locus YDR502C, strain sam2, hits give low values 0.85 | S. cerevisiae deletion strains, locus YER155C, strain BEM2, hits give low values 0.869 | S. cerevisiae deletion strains, locus YGL086W, strain mad1, hits give low values 0.833 | S. cerevisiae deletion strains, locus YGL248W, strain PDE1, hits give low values 0.825 | S. cerevisiae deletion strains, locus YGR078C, strain PAC10, hits give low values 0.509 | S. cerevisiae deletion strains, locus YGR135W, strain pre9, hits give low values 0.812 | S. cerevisiae deletion strains, locus YGR252W, strain gcn5, hits give low values 0.716 | S. cerevisiae deletion strains, locus YHR030C, strain SLT2, hits give low values 0.539 | S. cerevisiae deletion strains, locus YHR129C, strain ARP1, hits give low values 0.849 | S. cerevisiae deletion strains, locus YHR200W, strain rpn10, hits give low values 0.895 | S. cerevisiae deletion strains, locus YIL066C, strain RNR3, hits give low values 0.819 | S. cerevisiae deletion strains, locus YIR030C, strain dcg1, hits give low values 0.905 | S. cerevisiae deletion strains, locus YJL095W, strain BCK1, hits give low values 0.437 | S. cerevisiae deletion strains, locus YJR043C, strain POL32, hits give low values 0.778 | S. cerevisiae deletion strains, locus YKR001C, strain vps1, hits give low values 0.709 | S. cerevisiae deletion strains, locus YLR039C, strain RIC1, hits give low values 0.642 | S. cerevisiae deletion strains, locus YLR268W, strain sec22, hits give low values 0.767 | S. cerevisiae deletion strains, locus YLR330W, strain CHS5, hits give low values 0.629 | S. cerevisiae deletion strains, locus YLR342W, strain FKS1 (second series), hits give low values 0.716 | S. cerevisiae deletion strains, locus YLR371W, strain rom2, hits give low values 0.728 | S. cerevisiae deletion strains, locus YLR418C, strain cdc73, hits give low values 0.468 | S. cerevisiae deletion strains, locus YML032C, strain rad52, hits give low values 0.879 | S. cerevisiae deletion strains, locus YMR223W, strain ubp8, hits give low values 0.831 | S. cerevisiae deletion strains, locus YMR307W, strain GAS1, hits give low values 0.49 | S. cerevisiae deletion strains, locus YNL128W, strain TEP1, hits give low values 0.708 | S. cerevisiae deletion strains, locus YNL233W, strain BNI4, hits give low values 0.632 | S. cerevisiae deletion strains, locus YNL307C, strain MCK1, hits give low values 0.526 | S. cerevisiae deletion strains, locus YNR052C, strain pop2, hits give low values 0.914 | S. cerevisiae deletion strains, locus YOL006C, strain TOP1, hits give low values 0.484 | S. cerevisiae deletion strains, locus YOL147C, strain pex11, hits give low values 0.874 | S. cerevisiae deletion strains, locus YOR144C, strain elg1, hits give low values 0.916 | S. cerevisiae deletion strains, locus YOR184W, strain ser1, hits give low values 0.671 | S. cerevisiae deletion strains, locus YPL241C, strain CIN2, hits give low values 0.918 | S. cerevisiae deletion strains, locus YPR163C, strain tif3, hits give low values 0.748 | S. cerevisiae deletion strains, locus YPR167C, strain met16, hits give low values 0.902 | S. cerevisiae deletion strains, strain wtn01, hits give low values 0.802 | S. cerevisiae strains, strain wild type, hits give low values 0.589
inactive: S. cerevisiae deletion strains, locus YBR229C, strain ROT2, hits give low values 0.97 | S. cerevisiae deletion strains, locus YCL029C, strain bik1, hits give low values 0.946 | S. cerevisiae deletion strains, locus YDL035C, strain GPR1, hits give low values 0.865 | S. cerevisiae deletion strains, locus YDL074C, strain BRE1, hits give low values 0.81 | S. cerevisiae deletion strains, locus YDL101C, strain DUN1, hits give low values 0.933 | S. cerevisiae deletion strains, locus YDL185W, strain tfp1, hits give low values 0.948 | S. cerevisiae deletion strains, locus YDR162C, strain NBP2, hits give low values 0.843 | S. cerevisiae deletion strains, locus YDR388W, hits give low values 0.934 | S. cerevisiae deletion strains, locus YER110C, hits give low values 0.939 | S. cerevisiae deletion strains, locus YGL078C, strain dbp3, hits give low values 0.934 | S. cerevisiae deletion strains, locus YHR079C, strain IRE1 (second series), hits give low values 0.941 | S. cerevisiae deletion strains, locus YHR094C, strain hxt1, hits give low values 0.961 | S. cerevisiae deletion strains, locus YIL073C, strain SPO22, hits give low values 0.806 | S. cerevisiae deletion strains, locus YIL125W, strain kgd1, hits give low values 0.938 | S. cerevisiae deletion strains, locus YJL134W, strain LCB3, hits give low values 0.985 | S. cerevisiae deletion strains, locus YJL168C, strain set2, hits give low values 0.941 | S. cerevisiae deletion strains, locus YJL187C, strain SWE1 (second series), hits give low values 0.918 | S. cerevisiae deletion strains, locus YKL009W, strain mrt4, hits give low values 0.947 | S. cerevisiae deletion strains, locus YKL068W, hits give low values 0.963 | S. cerevisiae deletion strains, locus YKL085W, strain MDH1 (second series), hits give low values 0.97 | S. cerevisiae deletion strains, locus YKL085W, strain MDH1, hits give low values 0.97 | S. cerevisiae deletion strains, locus YLR058C, strain SHM2, hits give low values 0.949 | S. cerevisiae deletion strains, locus YLR102C, strain apc9, hits give low values 0.95 | S. cerevisiae deletion strains, locus YLR262C, strain YPT6, hits give low values 0.65 | S. cerevisiae deletion strains, locus YML016C, strain PPZ1, hits give low values 0.974 | S. cerevisiae deletion strains, locus YML124C, strain tub3, hits give low values 0.94 | S. cerevisiae deletion strains, locus YMR078C, strain ctf18, hits give low values 0.916 | S. cerevisiae deletion strains, locus YNL067W, strain RPL9B, hits give low values 0.923 | S. cerevisiae deletion strains, locus YNL250W, strain rad50, hits give low values 0.984 | S. cerevisiae deletion strains, locus YNL271C, strain bni1, hits give low values 0.939 | S. cerevisiae deletion strains, locus YNL298W, strain CLA4, hits give low values 0.912 | S. cerevisiae deletion strains, locus YNL322C, strain KRE1, hits give low values 0.969 | S. cerevisiae deletion strains, locus YOL012C, strain htz1 0.811 | S. cerevisiae deletion strains, locus YOR061W, strain CKA2, hits give low values 0.976 | S. cerevisiae deletion strains, locus YOR069W, strain VPS5, hits give low values 0.957 | S. cerevisiae deletion strains, locus YOR136W, strain idh2, hits give low values 0.931 | S. cerevisiae deletion strains, locus YOR316C, strain cot1, hits give low values 0.958 | S. cerevisiae deletion strains, locus YPR119W, strain clb2, hits give low values 0.941 | S. cerevisiae deletion strains, locus YPR141C, strain kar3, hits give low values 0.96
